Assay outcomes deposited in PubChem BioAssay by Emory University Molecular Libraries Screening Center.
The entries come from a sample that favours hits as a whole.
14-3-3 PPI: modulators of human 14-3-3 gamma - Raf peptide interaction. FP, 14-3-3gamma / TMR-pS259-Raf peptide binding. inhibition, % at 40 µM. 160,000 compounds, 0.19% hits; in the data active means inhibition above about 30%;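 further: 0% = protein plus tracer without compound and 100% = blank with tracer alone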
Target sequence (P61981 whole entry, looked up): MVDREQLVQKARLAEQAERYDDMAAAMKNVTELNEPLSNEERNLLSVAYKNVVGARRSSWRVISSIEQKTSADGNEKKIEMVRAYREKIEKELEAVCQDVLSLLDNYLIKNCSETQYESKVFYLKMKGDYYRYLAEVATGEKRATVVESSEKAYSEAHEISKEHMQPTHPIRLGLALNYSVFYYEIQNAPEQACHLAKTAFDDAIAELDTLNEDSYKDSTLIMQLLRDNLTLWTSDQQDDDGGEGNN
* = called active by the depositor; ! = not active in a repeat.

SMILES	14-3-3 PPI
CCCCSc1nnc2c(n1)OC(c1ccccc1OC)Nc1ccccc1-2 (centres undefined)	-1
O=[N+]([O-])c1cccc(N=Cc2ccccc2F)c1	-9
COc1cccc(NS(=O)(=O)c2ccc3[nH]cc(C(=O)NC4CCCC4)c(=O)c3c2)c1	-13
NS(=O)(=O)c1ccc(NC(=O)Nc2cccc(Cl)c2)cc1	-1
Oc1ccc(N=Cc2ccc(OCc3ccccc3)cc2)cc1	35*
CC1CCCN(c2cc(NCCCC(=O)O)c3c4c(onc24)-c2ccccc2C3=O)C1 (centres undefined)	51*
CCOc1cc([N+](=O)[O-])cc(C=Nc2cccc(NC(=O)c3ccccc3)c2)c1O	-74
C=CCN(C(=O)c1nn(-c2ccc(C)cc2)c(=O)c2c1c1ccccc1n2C)c1ccccc1	4
CCN(C(=O)CCN1C(=S)NC(C)(C)CC1C)c1ccc(C)c(C)c1 (centres undefined)	51*
CSc1nnc2c3ccccc3n(CCc3ccccc3)c2n1	3
O=C(O)C1CCCCN1S(=O)(=O)c1ccc(Cl)cc1 (centres undefined)	-12
COc1ccc(Br)cc1C1Nc2ccc(Br)cc2-c2nnc(SC)nc2O1 (centres undefined)	-173
O=C(O)c1c[nH]c2ccc(S(=O)(=O)N3CCCCC3c3cccnc3)cc2c1=O (centres undefined)	57*
CCCCCCSc1nnc2c(n1)OC(C)Nc1ccccc1-2 (centres undefined)	44*
Cc1cc(N)c2ccccc2n1	-2
CSc1nnc2c(n1)OC(c1ccc(C)cc1)Nc1ccccc1-2 (centres undefined)	6
O=C1c2cccc3c(N4CCCCC4)ccc(c23)C(=O)N1c1ccccc1	4
Cc1ccc(C2/C(=C(\O)c3ccc(Cl)cc3)C(=O)C(=O)N2CCC(=O)O)cc1 (centres undefined)	-2
CC1=C(C(=O)Nc2nc3ccc(Br)cc3s2)C(c2cccnc2)C2=C(CC(C)(C)CC2=O)N1 (centres undefined)	0
O=C(CN1CCN(Cc2ccccc2Cl)C1=O)NCc1cccnc1	-5
Cc1cc(NS(=O)(=O)c2ccc(NC(=O)CCN3C(=O)c4ccccc4C3=O)cc2)no1	-10
CCOC(=O)c1ccc(N2C(=O)c3cccc4c(Cl)ccc(c34)C2=O)cc1	-41
COc1ccc(NC(=O)c2cc3ccc(O)cc3oc2=Nc2sc3c(c2C#N)CCCC3)cc1	-124
COc1ccc(C2CC(=O)C3=C(C2)Nc2ccccc2N(C(=O)C(F)(F)F)C3c2ccccc2Cl)cc1 (centres undefined)	5
CCOC(=O)c1c(NC(=O)CN2CCOCC2)sc2c1CCCC2	-8
SMILES	14-3-3 PPI
CCN1C(=O)c2cccc3c(S(=O)(=O)N4CCCC4)ccc1c23	8
O=C(Nc1c2c(nn1-c1ccc(F)cc1)CSC2)c1ccc2c(c1)OCO2	-4
O=C(O)C1CCCN1S(=O)(=O)c1ccc(F)cc1 (centres undefined)	-6
Cc1sc2[nH]c(=O)n(-c3ccc(Cl)cc3)c(=O)c2c1C	-3
Cc1cc(C)nc(SCc2nc3ccc(Cl)cn3c2Cl)n1	-10
O=C1c2cccc3c(NCCO)ccc(c23)C(=O)N1c1ccccc1	196*
CC(=O)N1c2ccc(S(=O)(=O)CCC(=O)Nc3ccc(Br)cc3C)cc2CC1C (centres undefined)	-11
COC(=O)CN1C(=O)c2ccccc2S1(=O)=O	-4
Fc1ccc(-c2cnc3ccccc3n2)cc1	-9
Oc1ccc2ccccc2c1C=Nc1cccc2ccccc12	-45
CCSc1nnc2c(n1)OC(c1ccc3ccccc3c1)Nc1ccccc1-2 (centres undefined)	139*
O=[N+]([O-])c1ccc(Sc2c(-c3ccccc3)nc3ccccn23)cc1	-1
Clc1cc2c(cc1CSc1nnnn1-c1ccccc1)OCO2	-1
Cc1cccc(N2CCN(c3ccc(N4C(=O)C5CCCCC5C4=O)cc3[N+](=O)[O-])CC2C)c1 (centres undefined)	2
CC1CCN(C(=O)c2cn(C3CCCCC3)c(=O)c3c2c2ccccc2n3C)CC1	-8
Cc1cccc(OCC(=O)Nc2ncc(Cc3ccc(Cl)cc3)s2)c1	-8
O=[N+]([O-])c1ccc(C=Nc2ccc(O)c(-c3nc4ccccc4s3)c2)cc1	-70
CCN1C(=O)c2ccccc2Sc2ccc(C(=O)NC3CCCCCC3)cc21	-1
CCCSc1nnc2c(n1)OC(C=Cc1ccco1)Nc1ccc(Br)cc1-2 (centres undefined)	58*
COc1ccc(-c2ccc3c(N)c(C(=O)c4ccc5c(c4)OCCO5)sc3n2)cc1	71*
CCOC(=O)C1=C(C)Nc2nnnn2C1c1sccc1C (centres undefined)	-10
Cc1ccc(S(=O)(=O)N2CCC(C(=O)NC(C)C)CC2)cc1	-3
